Results filed as inconclusive are left out. Entries that show only a call come without a potency. Activity calls are given as the source filed them. Calls come from the whole dose curve.
Each molecule was assayed against Retinoic acid receptor RXR-alpha (Homo sapiens) (UniProt P19793) (assay: qHTS assay to identify small molecule agonists of the RXR signaling pathway (AID 1159527; note: nearly all actives have a fitted effect of over 35% in size)). Conditions: HEK293T RXRa-UAS-bla, beta-lactamase ratio, 16 h; series mostly up to 76.8 µM.
Description: U.S. Tox21 Program National Center for Advancing Translational Sciences [NCATS] NIH Chemical Genomics Center [NCGC] U.S. Environmental Protection Agency [EPA] National Institutes of Environmental Health Sciences [NIEHS] National Toxicology Program [NTP] U.S. Food and Drug Administration [FDA] Tox21 Assay Overview: The Retinoid X receptor (RXR), a nuclear hormone receptor expressed in liver, spleen, placenta, epidermis, central nervous system. These receptors are able to form homo and heterodimers with other nuclear receptors and due to this heterodimerizing ability, RXR functions as master regulators producing diverse physiological effects. Three subtypes of RXR exist; alpha, beta and gamma. Retinoid X receptor alpha (RXR-alpha) has potential roles in metabolic signaling pathways, skin alopecia, dermal cysts, cardiac development, insulin sensitization etc. Therefore screening environmental chemicals on RXR-alpha signaling can be used for the studies focused on such therapeutic applications. For quantification of RXR-alpha ligands signaling, GeneBLAzer RXR alpha-UAS-bla HEK 293T (Life Technologies, Carlsbad, CA) cells containing a beta-lactamase reporter-gene under control of Retinoid X receptor-alpha response element were used to screen Tox21 10K library.
Tox21 Assay Protocol Summary: RXR-alpha HEK 293T cells were dispensed at 2,000 cells/6 uL of assay medium containing 2% charcoal-stripped FBS using a Multidrop Combi (ThermoFisher Scientific, Waltham, MA) dispenser. The assay was performed in black wall/clear-bottom 1536-well plates (Greiner Bio-One North America Inc. Monroe, NC). 9-cis retinoic acid was used as a positive control in the agonist mode screen. After the assay plates were incubated at 37 C and 5% CO2 for 5 hr, 23 nL of compounds dissolved in DMSO, positive controls or DMSO only were transferred to the assay plate by a Pintool station (Kalypsys, San Diego, CA). The assay plates were incubated at 37 C and 5% CO2 for 16 hr. One uL of LiveBLAzer B/G FRET substrate (Life Technologies) was added using a Flying Reagent Dispenser (Aurora Discovery, San Diego, CA) and the plates were incubated at room temperature for 2 hr. Fluorescence intensity (405 nm excitation, 460/530 nm emission) was measured using an Envision plate reader (PerkinElmer, Shelton, CT).
Potency is the fitted concentration of half-maximal effect.

Retinoic acid receptor RXR-alpha (Homo sapiens), sequence (P19793 whole entry, looked up): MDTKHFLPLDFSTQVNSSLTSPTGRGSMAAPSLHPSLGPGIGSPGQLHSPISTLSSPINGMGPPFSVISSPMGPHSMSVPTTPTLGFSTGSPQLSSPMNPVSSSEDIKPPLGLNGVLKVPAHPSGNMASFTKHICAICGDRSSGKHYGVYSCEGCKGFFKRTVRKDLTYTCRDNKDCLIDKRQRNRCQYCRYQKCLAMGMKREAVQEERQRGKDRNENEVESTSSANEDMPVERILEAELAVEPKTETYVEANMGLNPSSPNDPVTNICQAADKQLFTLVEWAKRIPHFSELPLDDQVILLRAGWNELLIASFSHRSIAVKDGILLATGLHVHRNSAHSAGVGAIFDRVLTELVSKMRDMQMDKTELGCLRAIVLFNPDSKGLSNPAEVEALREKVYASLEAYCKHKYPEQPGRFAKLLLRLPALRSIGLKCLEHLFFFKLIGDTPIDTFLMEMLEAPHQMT

Row | Compound | Potency | activation
1 | CC1=CC(C)C(C=O)C(C)C1 (stereo not given) | inactive | –
2 | CC12CCC(CC1=O)C2(C)C (stereo not given) | inactive | –
3 | CCC(C)(C)C1CCC(OC)CC1 (stereo not given) | inactive | –
4 | CC(C)(C)CC(C)(C)N | 2.12 µM (active) | –
5 | NC(=S)Nc1cccc2ccccc12 | – | 6.32% [at 6.98 µM] (inactive)
6 | CC(C)COC(=O)c1ccccc1O | inactive | –
7 | CC(C)CCCC(C)NCCC(C)C (stereo not given) | inactive | –
8 | CCn1cc(C(=O)O)c(=O)c2cc(F)c(N3CCN(C)CC3)cc21 | – | 8.93% [at 15.8 µM] (inactive)
9 | Cc1nccn1CC1CCc2c(c3ccccc3n2C)C1=O (stereo not given) | inactive | –
10 | C=C(C)[C@H]1CC=C(C)CC1 | inactive | –
11 | CCN1CCCC(OC(=O)C(c2ccccc2)c2ccccc2)C1 (stereo not given) | inactive | –
12 | CCCCCCCCC=O | inactive | –
13 | Fc1ccccc1-c1ccccc1 | inactive | –
14 | CC1=CC(=O)CCC1 | inactive | –
15 | O=S(=O)(c1cccc2cnccc12)N1CCCNCC1 | inactive | –
16 | CCCc1ccc(N)cc1 | inactive | –
17 | CC(C=O)Cc1ccc(C(C)C)cc1 (stereo not given) | inactive | –
18 | C=CCn1c(=O)n([C@@H]2O[C@H](CO)[C@@H](O)[C@H]2O)c2nc(N)[nH]c(=O)c21 | inactive | –
19 | NC(CS)C(=O)O (stereo not given) | inactive | –
20 | CCCCOCC(C)OCC(C)O (stereo not given) | inactive | –

Row | Compound | Potency | activation
21 | C=C(C)C(=O)OCCCCCCCCCCCCCCCCCC | – | 6.68% [at 15.8 µM] (inactive)
22 | CC(C)=CCC/C(C)=C/C(=O)O | inactive | –
23 | NS(=O)(=O)c1cc2c(cc1Cl)NC(CSCc1ccccc1)=NS2(=O)=O | inactive | –
24 | CCCCCCCCCCCCCCCCCCOCC(O)CO (stereo not given) | inactive | –
25 | COc1cccc(OC)c1 | inactive | –
26 | C1CCCCCCCCCCC1 | – | 0.57% [at 15.8 µM] (inactive)
27 | Cn1ccc2cc3c(cc21)CCN3C(=O)Nc1cccnc1 | – | 14.3% [at 15.8 µM] (inactive)
28 | CCN(CC)S(=O)(=O)c1ccc(C(=O)O)cc1 | inactive | –
29 | C=CCSCC1Nc2cc(Cl)c(S(N)(=O)=O)cc2S(=O)(=O)N1 (stereo not given) | inactive | –
30 | CC(C)CCOC(=O)CC(C)C | inactive | –
31 | OCC(O)[C@@H](O)[C@H](O)[C@H](O)CO[C@H]1O[C@H](CO)[C@@H](O)[C@H](O)[C@H]1O (stereo not given in full) | inactive | –
32 | N#CC1(O)CCCCC1 | inactive | –
33 | CCN1CCN(c2cc3c(cc2F)c(=O)c(C(=O)O)cn3C2CC2)CC1 | inactive | –
34 | O=Cc1ccccc1[N+](=O)[O-] | inactive | –
35 | O=C(O)C1CCC1 | inactive | –
36 | NC(=O)c1ncn([C@@H]2O[C@H](CO)[C@@H](O)[C@H]2O)c1N | inactive | –
37 | OCCCCCCO | inactive | –
38 | COCc1ccc(COC)cc1 | inactive | –
39 | Cc1ccc(Nc2ccc(O)c3c2C(=O)c2ccccc2C3=O)cc1 | inactive | –
40 | O=C(O)c1ccccc1-c1ccc(C(F)(F)F)cc1 | inactive | –
